# Experimental data reported in PubChem BioAssay (EPA / NIEHS).
# Records with an inconclusive call do not appear. Activity calls are given as the source filed them. The calls were made as follows: active = hit-call score of the fitted dose curve at least 0.9, where 1 is the maximum; inconclusive = response in the unintended direction; inactive = score below 0.9.
# Tests used:
# [1] = target: human Opioid Receptor Mu (Opiate Mu), OPRM1 (gene 4988) (UniProt P35372); test: NVS_GPCR_hOpiate_mu: NovaScreen (NVS) G Protein-Coupled Receptor Assay for human Opioid Receptor Mu (Opiate Mu) (AID 2283290);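 also: hits lower bound tracer signal versus DMSO meaning displacement of the ligand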
# In short: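 Cell-free radioligand binding to membranes from CHO cells expressing the receptor; bound tracer measured by filter-based scintillation counting 2.5 hours after dosing. Loss of signal versus DMSO baseline reflects displacement; primary screen at 25 uM in duplicate, actives followed up in concentration series.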
# [2] = test system: rat Adrenergic, Alpha 1B Receptor (Adra1B), gene 24173; test: NVS_GPCR_rAdra1B: NovaScreen (NVS) G Protein-Coupled Receptor Assay for rat Adrenergic, Alpha 1B Receptor (Adra1B) (AID 2283297)
# In short: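 Rat liver membranes, radioligand displacement with filter-based scintillation detection, 1 h incubation. Primary screen in duplicate at 25 uM; actives retested in concentration series; activity relative to DMSO.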
# [3] = test system: rabbit Platelet Activating Factor Receptor (PAF), gene 100354046; test: NVS_GPCR_rabPAF: NovaScreen (NVS) G Protein-Coupled Receptor Assay for rabbit Platelet Activating Factor Receptor (PAF) (AID 2283287)
# In short: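 Rabbit platelet membrane preparation; radioligand displacement read by filter-based scintillation counting 1 h after dosing, loss of signal versus DMSO. Primary screen in duplicate at 25 uM, actives followed up in concentration series.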
# [4] = target: rat Neurotensin Receptor (NTS), Ntsr1 (gene 366274) (UniProt P20789); test: NVS_GPCR_rNTS: NovaScreen (NVS) G Protein-Coupled Receptor Assay for rat Neurotensin Receptor (NTS) (AID 2283308)
# In short: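 Rat forebrain membranes; radioligand binding with competitive displacement, read by filter-based scintillation counting 1 h after dosing. Primary screen in duplicate at 25 uM; actives (e.g., 30% inhibition) rerun in concentration-response up to 50 uM, loss-of-signal versus DMSO.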
# [5] = test system: guinea pig Atrionatriuretic Peptide Receptor A (ANPA), gene 100135578; test: NVS_GPCR_gANPA: NovaScreen (NVS) G Protein-Coupled Receptor Assay for guinea pig Atrionatriuretic Peptide Receptor A (ANPA) (AID 2283291)
# In short: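 Radioligand binding to guinea pig cerebellar membranes was measured after 1 h by filter-based scintillation counting. Chemicals were tested in duplicate at 25 uM, with hits run in concentration-response to a maximum of 50 uM. Binding loss was fitted against DMSO.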
# [6] = target: guinea pig Serotonin, 5-Hydroxytryptamine Receptor 4 (5HT4), HTR4 (gene 100135548) (UniProt O70528); test: NVS_GPCR_g5HT4: NovaScreen (NVS) G Protein-Coupled Receptor Assay for guinea pig Serotonin, 5-Hydroxytryptamine Receptor 4 (5HT4) (AID 2283294)
# In short: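 Guinea pig striatal membranes; radioligand competitive displacement, filtration and scintillation counting after 1 h. Primary screen in duplicate at 25 uM; actives then tested in concentration series; loss of binding signal fitted relative to DMSO.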
# [7] = target: rat Adrenergic Receptor, Alpha 2 (Adra2), Non-selective Binding, Adra2a (gene 25083) (UniProt P22909); test: NVS_GPCR_rAdra2_NonSelective: NovaScreen (NVS) G Protein-Coupled Receptor Assay for rat Adrenergic Receptor, Alpha 2 (Adra2), Non-selective Binding (AID 2283299)
# In short: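 Rat cortical membranes, radioligand competitive displacement read by filter-based scintillation counting 1.25 hours after dosing. Primary screen in duplicate at 25 uM; actives followed up in concentration series.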
# [8] = target: Adra2b (gene 24174) (UniProt P19328); test: NVS_GPCR_rmAdra2B: NovaScreen (NVS) G Protein-Coupled Receptor Assay for hybird cells Adrenergic, Alpha 2B Receptor (Adra2B) (AID 2283306)
# In short: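 Radioligand filter-binding assay on membrane proteins from neuroglioma/blastoma hybrid cells (rodent), 1 h after dosing; scintillation counting, loss of signal vs DMSO. Primary screen in duplicate at 25 uM, actives then run in concentration series.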
# [9] = target: rat Corticotropin Releasing Factor Receptor (CRF), Crhr1 (gene 58959) (UniProt P35353); test: NVS_GPCR_rCRF: NovaScreen (NVS) G Protein-Coupled Receptor Assay for rat Corticotropin Releasing Factor Receptor (CRF) (AID 2283300)
# In short: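 Rat cortical membranes used as receptor source in a radioligand competitive displacement binding assay; scintillation read 2 h after dosing. Primary screen run in duplicate at 25 uM; loss of signal versus DMSO baseline indicates binding.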
# [10] = target: rat Serotonin, 5-Hydroxytryptamine Receptor (5HT), Non-Selective Binding, Htr1a (gene 24473) (UniProt P19327); test: NVS_GPCR_r5HT_NonSelective: NovaScreen (NVS) G Protein-Coupled Receptor Assay for rat Serotonin, 5-Hydroxytryptamine Receptor (5HT), Non-Selective Binding (AID 2283295)
# In short: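 Radioligand displacement on rat cortical membranes, 1 h incubation, filter-based scintillation counting. Primary duplicates at 25 uM, actives retested in concentration series; loss of signal fitted against DMSO as baseline.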
# [11] = target: guinea pig Bradykinin Receptor B2 (BK2), BDKRB2 (gene 100135486) (UniProt O70526); test: NVS_GPCR_gBK2: NovaScreen (NVS) G Protein-Coupled Receptor Assay for guinea pig Bradykinin Receptor B2 (BK2) (AID 2283292)
# In short: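 Radioligand displacement on guinea pig ileum membranes for 1 h, read by filter-based scintillation counting; loss of signal relative to DMSO. Compounds were screened in duplicate at 25 uM, and those passing the threshold were retested in concentration-response up to 50 uM.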
# [12] = test system: 5-hydroxytryptamine receptor 2C (pig); test: NVS_GPCR_p5HT2C: NovaScreen (NVS) G Protein-Coupled Receptor Assay for pig Serotonin, 5-Hydroxytryptamine Receptor 2C (5HT2C) (AID 2283288)
# In short: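 Pig choroid plexus membranes; radioligand competitive binding, filter-based scintillation counting, read 1 h after dosing. Primary screen in duplicate at 25 uM; actives then run as concentration series; loss of signal versus DMSO baseline.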
# [13] = target: rat Adrenergic Receptor, Beta (Adrb), Non-selective Binding, Adrb1 (gene 24925) (UniProt P18090); test: NVS_GPCR_rAdrb_NonSelective: NovaScreen (NVS) G Protein-Coupled Receptor Assay for rat Adrenergic Receptor, Beta (Adrb), Non-selective Binding (AID 2283298)
# In short: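 Non-selective beta-adrenergic radioligand binding in rat cortical membranes, 1 h incubation, filter-based scintillation read-out. Primary screen 25 uM in duplicate; hits retested in concentration-response up to 50 uM, DMSO baseline.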
# [14] = target: rat Serotonin, 5-Hydroxytryptamine Receptor 1 (5HT1), Non-Selective Binding, Htr1a (gene 24473) (UniProt P19327); test: NVS_GPCR_r5HT1_NonSelective: NovaScreen (NVS) G Protein-Coupled Receptor Assay for rat Serotonin, 5-Hydroxytryptamine Receptor 1 (5HT1), Non-Selective Binding (AID 2283286)
# In short: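 Rat cortical membranes, radioligand displacement, 1 h incubation, read by filter scintillation. Primary screen in duplicate at 25 uM. Hits (e.g. ≥30% inhibition) went to concentration-response up to 50 uM, fitted as loss of binding versus DMSO.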
# [15] = target: mouse Cholecystokinin, CCK2 Receptor (CCKB), Cckbr (gene 12426) (UniProt P56481); test: NVS_GPCR_mCKKBCentral: NovaScreen (NVS) G Protein-Coupled Receptor Assay for mouse Cholecystokinin, CCK2 Receptor (CCKB) (AID 2283293)
# In short: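 Radioligand displacement binding on mouse forebrain membranes, 2 h exposure, filter-based scintillation counting. Primary screen in duplicate at 25 uM; actives (e.g. ≥30% inhibition) retested in concentration-response up to 50 uM; loss of binding signal relative to DMSO.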
# [16] = target: rat Gamma-Aminobutyric Acid Type B Receptor (GABBR), Gabbr1 (gene 81657) (UniProt Q9Z0U4); test: NVS_GPCR_rGABBR: NovaScreen (NVS) G Protein-Coupled Receptor Assay for rat Gamma-Aminobutyric Acid Type B Receptor (GABBR) (AID 2283301)
# In short: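 Radioligand displacement on rat cortical membranes, 1 h, filter-based scintillation counting. Primary screen at 25 uM in duplicate; compounds passing threshold re-tested in concentration-response up to 50 uM; loss of binding fitted against DMSO.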
# Sequence of guinea pig Serotonin, 5-Hydroxytryptamine Receptor 4 (5HT4), HTR4 (gene 100135548) (O70528 whole entry, looked up): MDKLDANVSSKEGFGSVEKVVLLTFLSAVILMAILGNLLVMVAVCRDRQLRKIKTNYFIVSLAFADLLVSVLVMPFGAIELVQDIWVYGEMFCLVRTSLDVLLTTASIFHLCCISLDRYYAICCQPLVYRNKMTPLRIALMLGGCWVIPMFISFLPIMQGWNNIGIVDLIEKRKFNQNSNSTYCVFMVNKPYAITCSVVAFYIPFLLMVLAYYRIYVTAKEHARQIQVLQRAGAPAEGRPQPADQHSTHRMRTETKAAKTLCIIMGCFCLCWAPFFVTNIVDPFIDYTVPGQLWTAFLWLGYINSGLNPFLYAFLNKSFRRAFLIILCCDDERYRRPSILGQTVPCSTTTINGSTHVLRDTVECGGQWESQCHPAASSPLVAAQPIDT
# Sequence of rat Neurotensin Receptor (NTS), Ntsr1 (gene 366274) (P20789 whole entry, looked up): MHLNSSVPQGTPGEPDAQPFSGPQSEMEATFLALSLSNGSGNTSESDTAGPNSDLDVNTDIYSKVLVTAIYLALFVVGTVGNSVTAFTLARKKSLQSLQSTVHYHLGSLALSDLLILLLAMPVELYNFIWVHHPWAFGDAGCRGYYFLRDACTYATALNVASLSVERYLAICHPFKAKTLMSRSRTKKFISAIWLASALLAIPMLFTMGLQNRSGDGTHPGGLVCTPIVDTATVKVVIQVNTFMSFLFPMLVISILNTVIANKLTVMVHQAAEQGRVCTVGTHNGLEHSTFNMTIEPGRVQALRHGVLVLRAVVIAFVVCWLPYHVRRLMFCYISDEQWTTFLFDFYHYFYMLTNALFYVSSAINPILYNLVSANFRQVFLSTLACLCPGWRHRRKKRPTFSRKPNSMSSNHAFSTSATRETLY
# Sequence of human Opioid Receptor Mu (Opiate Mu), OPRM1 (gene 4988) (P35372 whole entry, looked up): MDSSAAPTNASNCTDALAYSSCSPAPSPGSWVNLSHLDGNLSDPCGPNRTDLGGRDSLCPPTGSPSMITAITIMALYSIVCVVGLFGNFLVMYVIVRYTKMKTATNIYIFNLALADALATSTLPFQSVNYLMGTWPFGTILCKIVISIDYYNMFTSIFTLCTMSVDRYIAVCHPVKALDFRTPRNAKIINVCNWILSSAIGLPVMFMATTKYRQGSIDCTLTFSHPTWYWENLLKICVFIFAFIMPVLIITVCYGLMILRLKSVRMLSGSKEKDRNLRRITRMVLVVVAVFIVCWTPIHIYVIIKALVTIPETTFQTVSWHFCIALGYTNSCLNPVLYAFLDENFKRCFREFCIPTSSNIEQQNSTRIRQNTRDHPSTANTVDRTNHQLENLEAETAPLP
# Sequence of rat Corticotropin Releasing Factor Receptor (CRF), Crhr1 (gene 58959) (P35353 whole entry, looked up): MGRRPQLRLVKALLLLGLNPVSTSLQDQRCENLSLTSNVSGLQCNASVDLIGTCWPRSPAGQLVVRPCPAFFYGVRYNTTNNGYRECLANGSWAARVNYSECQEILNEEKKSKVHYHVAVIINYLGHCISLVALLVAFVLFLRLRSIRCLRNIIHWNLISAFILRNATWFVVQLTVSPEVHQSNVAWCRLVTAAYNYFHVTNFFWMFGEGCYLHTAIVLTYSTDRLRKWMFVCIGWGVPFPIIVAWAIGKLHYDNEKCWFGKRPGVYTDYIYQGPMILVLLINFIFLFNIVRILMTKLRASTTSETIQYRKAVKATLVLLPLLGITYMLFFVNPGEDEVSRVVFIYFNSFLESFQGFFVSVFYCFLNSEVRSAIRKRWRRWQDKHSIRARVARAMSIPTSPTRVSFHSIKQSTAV
# Sequence of rat Adrenergic Receptor, Alpha 2 (Adra2), Non-selective Binding, Adra2a (gene 25083) (P22909 whole entry, looked up): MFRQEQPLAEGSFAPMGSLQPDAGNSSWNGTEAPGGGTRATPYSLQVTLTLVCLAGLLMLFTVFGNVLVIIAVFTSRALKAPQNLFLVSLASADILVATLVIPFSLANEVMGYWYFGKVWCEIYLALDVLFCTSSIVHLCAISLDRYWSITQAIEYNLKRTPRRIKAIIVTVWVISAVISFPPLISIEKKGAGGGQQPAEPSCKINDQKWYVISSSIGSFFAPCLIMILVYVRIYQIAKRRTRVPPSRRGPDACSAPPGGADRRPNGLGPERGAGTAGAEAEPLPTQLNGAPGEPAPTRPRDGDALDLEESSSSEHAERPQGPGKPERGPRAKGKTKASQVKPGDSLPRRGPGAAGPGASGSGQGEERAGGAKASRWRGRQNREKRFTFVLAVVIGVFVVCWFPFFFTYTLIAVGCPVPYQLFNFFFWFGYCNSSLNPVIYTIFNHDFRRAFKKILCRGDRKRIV
# Sequence of guinea pig Bradykinin Receptor B2 (BK2), BDKRB2 (gene 100135486) (O70526 whole entry, looked up): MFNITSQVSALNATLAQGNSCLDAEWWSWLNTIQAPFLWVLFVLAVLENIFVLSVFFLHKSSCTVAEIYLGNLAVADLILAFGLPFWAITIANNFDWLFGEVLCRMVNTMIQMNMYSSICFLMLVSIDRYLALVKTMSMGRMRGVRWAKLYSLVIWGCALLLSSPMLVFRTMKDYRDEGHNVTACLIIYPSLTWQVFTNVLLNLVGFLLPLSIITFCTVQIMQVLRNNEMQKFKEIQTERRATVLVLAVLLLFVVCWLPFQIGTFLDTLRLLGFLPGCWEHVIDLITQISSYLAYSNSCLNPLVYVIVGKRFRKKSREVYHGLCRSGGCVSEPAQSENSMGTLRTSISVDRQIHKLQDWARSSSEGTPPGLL
# Sequence of rat Gamma-Aminobutyric Acid Type B Receptor (GABBR), Gabbr1 (gene 81657) (Q9Z0U4 whole entry, looked up): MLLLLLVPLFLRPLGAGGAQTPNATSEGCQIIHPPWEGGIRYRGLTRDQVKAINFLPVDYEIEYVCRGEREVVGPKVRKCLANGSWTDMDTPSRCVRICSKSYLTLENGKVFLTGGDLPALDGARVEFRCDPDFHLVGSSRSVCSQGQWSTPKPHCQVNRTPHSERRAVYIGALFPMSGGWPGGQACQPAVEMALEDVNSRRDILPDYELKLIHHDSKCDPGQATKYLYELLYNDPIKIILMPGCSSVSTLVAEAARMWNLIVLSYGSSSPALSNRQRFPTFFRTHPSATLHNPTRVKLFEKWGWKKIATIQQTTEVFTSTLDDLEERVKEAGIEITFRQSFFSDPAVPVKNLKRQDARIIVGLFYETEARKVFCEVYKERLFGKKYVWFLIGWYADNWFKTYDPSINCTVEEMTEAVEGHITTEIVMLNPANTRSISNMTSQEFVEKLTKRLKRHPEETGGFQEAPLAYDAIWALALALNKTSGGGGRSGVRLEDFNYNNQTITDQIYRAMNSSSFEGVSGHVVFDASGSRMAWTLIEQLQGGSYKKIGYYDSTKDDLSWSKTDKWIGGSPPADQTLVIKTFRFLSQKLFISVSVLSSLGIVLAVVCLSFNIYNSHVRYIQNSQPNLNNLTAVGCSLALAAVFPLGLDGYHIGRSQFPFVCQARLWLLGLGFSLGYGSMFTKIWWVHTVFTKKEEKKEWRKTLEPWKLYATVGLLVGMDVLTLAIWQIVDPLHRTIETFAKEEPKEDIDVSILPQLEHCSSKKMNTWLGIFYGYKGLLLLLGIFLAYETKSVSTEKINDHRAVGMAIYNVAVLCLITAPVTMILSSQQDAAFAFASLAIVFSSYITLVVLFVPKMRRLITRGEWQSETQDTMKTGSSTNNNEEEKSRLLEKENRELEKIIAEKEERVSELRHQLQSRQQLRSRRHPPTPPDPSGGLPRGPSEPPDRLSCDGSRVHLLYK
# Sequence of Adra2b (gene 24174) (P19328 whole entry, looked up): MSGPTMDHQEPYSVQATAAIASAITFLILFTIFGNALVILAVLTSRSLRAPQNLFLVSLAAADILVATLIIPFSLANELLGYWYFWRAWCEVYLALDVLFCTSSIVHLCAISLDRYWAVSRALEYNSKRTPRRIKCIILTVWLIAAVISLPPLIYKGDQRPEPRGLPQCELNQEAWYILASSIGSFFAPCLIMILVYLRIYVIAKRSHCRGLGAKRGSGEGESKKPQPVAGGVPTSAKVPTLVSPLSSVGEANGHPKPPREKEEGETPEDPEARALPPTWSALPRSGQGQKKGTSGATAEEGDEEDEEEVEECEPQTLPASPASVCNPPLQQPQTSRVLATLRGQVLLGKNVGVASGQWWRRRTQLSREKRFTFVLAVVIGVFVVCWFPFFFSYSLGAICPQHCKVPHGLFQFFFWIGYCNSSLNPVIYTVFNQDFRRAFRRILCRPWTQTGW
# Sequence of rat Adrenergic Receptor, Beta (Adrb), Non-selective Binding, Adrb1 (gene 24925) (P18090 whole entry, looked up): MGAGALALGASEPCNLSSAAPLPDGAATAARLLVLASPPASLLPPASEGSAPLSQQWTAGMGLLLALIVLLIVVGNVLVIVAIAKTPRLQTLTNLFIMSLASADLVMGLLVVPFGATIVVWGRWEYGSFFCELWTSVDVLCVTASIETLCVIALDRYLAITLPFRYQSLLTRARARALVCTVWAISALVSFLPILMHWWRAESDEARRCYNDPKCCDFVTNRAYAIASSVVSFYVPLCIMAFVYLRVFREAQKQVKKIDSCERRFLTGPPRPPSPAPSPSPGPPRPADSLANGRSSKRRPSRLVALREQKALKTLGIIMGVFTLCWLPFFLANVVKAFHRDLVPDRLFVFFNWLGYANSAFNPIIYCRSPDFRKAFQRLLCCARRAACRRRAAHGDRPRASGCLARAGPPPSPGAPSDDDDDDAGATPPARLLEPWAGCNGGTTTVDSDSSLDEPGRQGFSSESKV
# Sequence of mouse Cholecystokinin, CCK2 Receptor (CCKB), Cckbr (gene 12426) (P56481 whole entry, looked up): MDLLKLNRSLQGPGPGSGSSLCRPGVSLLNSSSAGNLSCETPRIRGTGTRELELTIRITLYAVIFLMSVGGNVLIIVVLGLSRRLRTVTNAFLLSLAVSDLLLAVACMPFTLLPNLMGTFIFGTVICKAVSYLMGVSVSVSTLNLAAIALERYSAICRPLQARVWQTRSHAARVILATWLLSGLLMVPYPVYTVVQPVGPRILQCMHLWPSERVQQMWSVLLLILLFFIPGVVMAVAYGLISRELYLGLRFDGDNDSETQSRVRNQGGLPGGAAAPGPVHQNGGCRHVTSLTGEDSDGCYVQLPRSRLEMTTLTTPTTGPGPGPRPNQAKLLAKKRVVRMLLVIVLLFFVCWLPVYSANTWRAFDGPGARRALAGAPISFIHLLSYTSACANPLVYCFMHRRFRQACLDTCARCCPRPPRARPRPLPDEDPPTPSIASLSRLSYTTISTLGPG
structure (smiles),measurement,setting,value
CCOP(=S)(OCC)SCn1c(=O)oc2cc(Cl)ccc21,AC50,[1],19.2 µM (active)
same,outcome,[2],inactive
COC(=O)C(C)Oc1ccc(Oc2ccc(Cl)cc2Cl)cc1 (stereo unspecified),outcome,[3],inactive
same,outcome,[4],inactive
CCCCC(CC)COC(=O)c1ccccc1C(=O)OCC(CC)CCCC (stereo unspecified),outcome,[3],inactive
Fc1ccc(Oc2ccnc3cc(Cl)cc(Cl)c23)cc1,outcome,[3],inactive
same,outcome,[5],inactive
same,outcome,[2],inactive
CC1COC(Cn2cncn2)(c2ccc(Oc3ccc(Cl)cc3)cc2Cl)O1 (stereo unspecified),AC50,[1],1.88 µM (active)
same,outcome,[6],inactive
same,AC50,[7],2.28 µM (active)
same,AC50,[8],4.59 µM (active)
CNC(=S)S,outcome,[3],inactive
same,outcome,[1],inactive
same,outcome,[9],inactive
same,outcome,[4],inactive
O=C(Nc1ccccc1)Nc1ccnc(Cl)c1,AC50,[1],6.97 µM (active)
same,AC50,[6],9.9 µM (active)
same,AC50,[10],17 µM (active)
same,AC50,[7],9.64 µM (active)
same,AC50,[8],8.91 µM (active)
O=C(O)c1nc(Cl)ccc1Cl,outcome,[11],inactive
C=CCC1=C(C)C(OC(=O)C2C(C=C(C)C)C2(C)C)CC1=O (stereo unspecified),outcome,[12],inactive
same,outcome,[1],inactive
N#Cc1nn(-c2c(Cl)cc(C(F)(F)F)cc2Cl)c(N)c1S(=O)C(F)(F)F (stereo unspecified),outcome,[9],inactive
Oc1ccccc1-c1ccccc1,outcome,[6],inactive
CCNc1nc(Cl)nc(NCC)n1,outcome,[13],inactive
COC(=O)N(OC)c1ccccc1COc1ccn(-c2ccc(Cl)cc2)n1,AC50,[1],0.879 µM (active)
CCNc1nc(Cl)nc(NC(C)C)n1,outcome,[9],inactive
same,outcome,[4],inactive
CCCN(CCC)c1c([N+](=O)[O-])cc(S(N)(=O)=O)cc1[N+](=O)[O-],outcome,[11],inactive
CN(C)C(=S)SSC(=S)N(C)C,outcome,[14],inactive
same,AC50,[1],5.29 µM (active)
C#CCOS(=O)OC1CCCCC1Oc1ccc(C(C)(C)C)cc1 (stereo unspecified),outcome,[15],inactive
COc1nc(C)nc(NC(=O)NS(=O)(=O)c2ccccc2Cl)n1,outcome,[16],inactive
same,outcome,[4],inactive
